Assay results: ChEMBL document CHEMBL3988442, “University of Dundee, Small-Polar-MMV Screening Library” (2021)

target: AMP-activated protein kinase, AMPK (Homo sapiens) (UniProt P54646+O43741+P54619+Q9UGJ0+Q9Y478+Q13131+Q9UGI9); experiment: AMP-dependent Kinase enzyme assay. An in vitro enzyme assay that detects ADP turnover that is directly proportional to AMPK activity. This uses naive AMPK that is activated during the assay with MK-8722; type: functional; set-up: scale not given: direction of the effect not stated beside the values; details: 30 µM

Structure (SMILES)	Percent Effect [%]
O=C(c1ccc(=O)[nH]c1)N1CCC(Oc2cccc(C(F)(F)F)c2)CC1	-3.39
COc1ccc(CCN(C)C(=O)c2cc(C(C)=O)c[nH]2)cc1OC	-3.69
Cc1ccccc1-c1noc(-c2ccc(NCC3COCCO3)nc2)n1 (stereo not given)	6.52
COCCN(CCOC)c1nc2c(s1)c(C)nn2C	0.796
CC(C)CN(Cc1ccccn1)Cc1ccccc1OCC(=O)O	-7.24
CCc1cc(N2CCC(NCc3ccc(C)o3)CC2)ncn1	6.83
Cc1cc(C(=O)NCCC(=O)N2CCCc3ccccc32)no1	-5.97
Cc1cc(C2CCCN(CC(=O)N3CCc4ccccc43)C2)n[nH]1 (stereo not given)	-5.04
Cn1ccnc1C1(O)CCN(C(=O)CCc2ccccc2)CC1	8.55
Cc1cnc(N2CCN(C)CC2)nc1-c1ccnn1C	-3.23
O=C(CCn1cncn1)N1CCCC(CO)(CCCc2ccccc2)C1 (stereo not given)	0.934
Cc1ccc(-c2nc(CN3CCOCC3)no2)cc1N1CCNC1=O	7.88
Cn1cccc1CNCC1CCCn2cc(C(C)(C)C)nc21 (stereo not given)	-0.856
Cc1cc(C[S+]([O-])Cc2ccccc2F)on1 (stereo not given)	6.4
O=C(Nc1ccc2c(c1)C(=O)NC2=O)c1cccs1	16.2
COC(=O)Cn1c(C)cc(=O)c2cc(F)ccc21	1.38
CC(C)C(=O)Nc1cccc(CNC(=O)CSCc2ccccn2)c1	1.74
NCCc1cc(N2CCOCC2)nc(NC2CC2)n1	3.97
Cc1nnc(SCCNc2cc(C3CC3)ncn2)s1	14.2
CC(O)c1cccc(OCc2ccon2)c1 (stereo not given)	4.94

Structure (SMILES)	Percent Effect [%]
COC(=O)C1CN(Cc2ccn(-c3ccc(F)cc3)n2)C[C@@H](C)O1 (stereo not given in full)	-6.96
NC(=O)NC1CCN(Cc2ccc3c(c2)CCC3)CC1	2.24
CC(C)(C)NC(=O)c1cnc2n1CCCC2	0.336
CCCN(CCc1ccccn1)C(=O)CCc1cnn(C)c1	4.13
Cc1ncsc1CCN(C)Cc1ccc(Br)o1	-1.27
Cc1ccccc1C(CC(=O)N1CCc2sccc2C1)NC(N)=O (stereo not given)	11.7
CC1CCN(C(=O)CCN2Cc3ccccc3C[C@H]2C(N)=O)C1 (stereo not given in full)	-7.65
c1cnn(C2CN(c3nc(-c4ccncc4)nc4c3CCC4)C2)c1	1.13
Cc1nn(C)c2nc(NC3CCNCC3)sc12	0.889
CC1(C)OC(=O)N(CCCC(=O)c2ccc(F)cc2)C1=O	-8.28
COc1ccc(Cn2c(Cc3c(C)n[nH]c3C)n[nH]c2=O)cc1	-5.3
Cc1cc(CN2CCC(C3CCN(CCc4ccccc4)C3)CC2)[nH]n1 (stereo not given)	-5.07
Cc1cccc(C2(CNC(=O)c3ccnc(N(C)C)c3)CCOCC2)c1	-0.987
Cc1ccnc2c1NC(=O)CN2C(=O)CCc1cccs1	-0.535
COc1ccc(CCCC(=O)N2CCCC(n3cncn3)C2)cc1 (stereo not given)	4.51
COc1ccccc1NC(=O)CCNC(=O)c1ccoc1	-6.87
CCC(C)(CC(=O)OC)NCc1nc(C)no1 (stereo not given)	-1.72
O=C(c1cnc2c(c1)CCC2)N1CCCC(CO)(CC2CC2)C1 (stereo not given)	3.82
COC(=O)CCN(C)C(=O)c1csc(Cc2ccccc2F)n1	-2.56
c1ccc(Cc2noc(-c3ccc(NCC4CCCOC4)nc3)n2)cc1 (stereo not given)	6.64
